Screening results deposited in PubChem by several laboratories.
An excerpt weighted towards active compounds, which were near 1.7% of everything screened.
SUMO1-SIM PPI = modulators of SUMO1 protein-protein interactions, primary screen, biochemical, uHTS; SUMO1 binding to a labelled peptide, TR-FRET, 1 h; inhibition, % at 20 µM; hit rate 0.33% among 360,000; in the data active = inhibition above about 37%
Target sequence (P63165 whole entry, looked up): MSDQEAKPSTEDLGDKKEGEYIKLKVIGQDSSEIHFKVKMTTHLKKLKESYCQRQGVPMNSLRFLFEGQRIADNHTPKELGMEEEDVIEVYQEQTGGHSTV
ATG4B inhibitor = ATG4B protease inhibitors, primary screen, biochemical, fluorescence, uHTS | Cysteine protease ATG4B (Homo sapiens), Q9Y4P1 | ATG4B cleavage of LC3-PLA2, NBD-HPC fluorescence, 1 h | inhibition, % at 8.33 µM | hit rate 0.51% among 340,000; in the data active = inhibition above about 40%
Neddyl block = inhibitors of cullin neddylation, primary screen, biochemical, TR-FRET, uHTS, NAE and Ubc12; NEDD8-conjugating enzyme Ubc12 (Homo sapiens) + NEDD8-activating enzyme E1 regulatory …; inhibition, % at 25 µM; hit rate 0.58% among 360,000; in the data active = inhibition above about 36%
Rin1-Abl PPI inh = inhibitors of Rin1-Abl protein binding, primary screen, biochemical, TR-FRET; Tyrosine-protein kinase ABL1 (Homo sapiens) + Ras and Rab interactor 1 (Homo sapiens), …; hit rate 0.4% among 360,000; inhibition, % at 7.35 µM; in the data active = inhibition above about 5%, passing the limit was not always enough
ATG4B conf = ATG4B protease inhibitors, retest, confirmation, biochemical, fluorescence, single concentration; shares compounds with ATG4B inhibitor; hit rate 92% among 320; ATG4B protease fluorescent substrate cleavage assay; inhibition, % at 8.33 µM; in the data active = inhibition above about 39%
PLA2 counter = PLA2 enzyme inhibition, counter-screen for ATG4B inhibitor project, biochemical, single concentration, uHTS hits. shares compounds with ATG4B inhibitor. purified PLA2, NBD-C6-HPC fluorescence, 45 min. inhibition, % at 8.33 µM. hit rate 66% among 1,600. AID 588402, 2011; in the data active = inhibition above about 50%
Target sequence (P04054 whole entry, looked up): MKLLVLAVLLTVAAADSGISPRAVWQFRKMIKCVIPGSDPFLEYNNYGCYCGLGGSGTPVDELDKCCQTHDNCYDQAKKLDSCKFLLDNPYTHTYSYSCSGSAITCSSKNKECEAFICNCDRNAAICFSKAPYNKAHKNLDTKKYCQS
Starred values were filed as active, the others as inactive; . = no result given.

SMILES | SUMO1-SIM PPI | ATG4B inhibitor | Neddyl block | Rin1-Abl PPI inh | PLA2 counter | others
CCN(c1ccc(OC)cc1)S(=O)(=O)N1CCCC(C(=O)NCc2ccccc2Br)C1 (centres undefined) | 3 | 57* | -3 | 0 | 58*
CC(C)NC(=O)N(C)C[C@H]1Oc2ccc(NS(=O)(=O)c3ccccc3)cc2C(=O)N([C@H](C)CO)C[C@@H]1C | 1 | 4 | -19 | 2 | .
C=CCn1c(-c2ccccn2)n[nH]c1=S | 8 | . | 21 | -3 | .
Cc1ccc(/C=N/Nc2cc(C)nc(NCc3ccccc3)n2)cc1 | 0 | 64* | 6 | 2 | 77*
Cc1[nH][nH]c(=O)c1C(c1c(C)[nH][nH]c1=O)c1cn(C)c2ccccc12 | 6 | -8 | 1 | -1 | .
N#Cc1ccc(-c2nc3ccc(Cl)cn3c2Cc2ccccc2C(F)(F)F)cc1 | 2 | . | 0 | -1 | .
C/C(=N\NC(=O)c1ccc(F)cc1)c1ccc(NC(=O)Cc2ccccc2)cc1 | 0 | -7 | -6 | -1 | .
CCCCCCCCN1C(=O)[C@H](CC(=O)N2CCCCC2)C[C@@]2(C(=O)OC)CC(C)(C)CC=C12 | 5 | . | -4 | . | .
CCCC1=NN2C(=N)/C(=C\c3cc(C)n(-c4cc(C)cc(C)c4)c3C)C(=O)N=C2S1 | -9 | 58* | 37 | -2 | 55*
O=c1c2ccccc2c(-c2ccc(O)cc2)nn1-c1cccc(C(F)(F)F)c1 | 1 | 60* | 17 | -1 | 72*
Cc1ccc(S(=O)(=O)Oc2ccc(/C=C3\C(=N)N4N=C(S(C)(=O)=O)SC4=NC3=O)cc2)cc1 | 23 | 66* | -29 | 2 | 77*
O=S(=O)(c1ccc(F)cc1)c1nc(-c2ccccc2F)oc1N1CCCCC1 | -2 | 44* | 7 | -3 | 41 | ATG4B conf=65*
Cc1ccc(S(=O)(=O)N2CCOCC2)cc1C(=O)Nc1ccncc1 | -3 | -8 | 10 | 0 | .
COc1cccc(-n2c(SCc3cc(=O)oc4cc(O)c(O)cc34)nc3ccccc3c2=O)c1 | 2 | 99* | . | -4 | 100*
COc1cc(Cl)c(CNC[C@H]2O[C@@H](n3cnc4c(=O)[nH]c(N)nc43)[C@H](O)[C@@H]2O)c(Cl)c1O | 3 | . | -7 | 0 | .
COc1cccc(-c2nc(SCC(=O)Nc3nc(-c4ccccc4)c(C)s3)[nH]c(=O)c2C#N)c1 | 13 | 42* | -15 | 0 | 38 | ATG4B conf=75*
O=C1c2ccc3c4c(ccc(c24)C(=O)N1c1ccc2ccccc2c1)CC3 | -4 | 0 | 14 | 0 | .
CC(C)CNC(=S)N(CCN(C)C)Cc1cc2cc3c(cc2[nH]c1=O)OCO3 | -4 | -4 | 36 | -4 | .
Cc1nn(CCCC(=O)Nc2cc(Oc3ccccc3)cc([N+](=O)[O-])c2)c(C)c1[N+](=O)[O-] | 15 | 53* | -26 | -1 | 63*
Cn1nc(CC(=O)NCc2cccc3ccccc23)c2ccccc2c1=O | -2 | 8 | -14 | -1 | .
COc1ccc(C(C)=O)cc1CSCC(=O)O | 1 | 0 | 0 | 0 | .
O=c1cc(-c2ccc(O)c(-c3c(O)cc(O)c4c(=O)cc(-c5ccc(O)cc5)oc34)c2)oc2cc(O)cc(O)c12 | 39 | 82* | 14 | -2 | 76*
COc1ccc(C2CC(O)(c3ccccc3)Oc3cc(OC)cc(OC)c32)cc1 (centres undefined) | 3 | -3 | 7 | -2 | .
O=C(O)COc1ccccc1/C=C1\SC(=S)N(/N=C/c2ccccc2O)C1=O | 31 | 48* | -10 | -4 | 35 | ATG4B conf=68*
N#C/C(=C\c1ccccc1[N+](=O)[O-])c1nc(C2CC2)cs1 | -25 | 48* | -38 | -1 | 63*
CCOC(=O)Cn1nc(/C=C/c2ccc(OC)cc2)ccc1=O | -22 | -3 | 8 | -2 | .
CCCc1cc(=O)[nH]c(SCc2ccc(Cl)cc2)n1 | 5 | 9 | 10 | 1 | .
